Here are results for 36 compounds from PubChem BioAssay (NCI).

Several values for one entry are separate records, joined by “and”; a condition that tells them apart may be missing. Equal values may be shown once. This is part of a sample that, as a whole, favours compounds with a hit. Of some 83,000 tested, about 20% had one in any assay.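 Percent growth is the endpoint: 0 to 100 indicates growth inhibition (40 means 60% inhibition), 0 means no net growth, and negative values indicate cell death.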 Activity calls are given as the source filed them. The calls were made as follows: active = growth percent below 10; inactive = the rest.

The test system of one test is NCI-H23 lung. The experiment in a line: NCI-60 one-dose screen, 48 h (100 = growth as untreated, 0 = no growth, -100 = all killed). Conditions: 10 µM unless noted.
`Nc1ccccc1Nc1ccccc1`: the growth is 100% (inactive) and 96.2% (inactive). The same measure, in the same setting: as for `Oc1ccccc1C=NCC1CCC(CN=Cc2ccccc2O)CC1` (centres undefined), the figure is 78.9% (inactive); as for `Clc1ccc(NC(Nc2ccc(Cl)cc2)C(Cl)(Cl)Cl)cc1`, 78.1% (inactive) and 96.5% (inactive).

The subject of the next test is NCI-H226 lung. Described as above. Conditions: 10 µM unless noted.
Regarding `COc1ccc(/C(C#N)=C/c2ccccn2)cc1`, the growth was 95.9% (inactive) and 128% (inactive). The same measure, in the same setting: the figure for `O=C1OC2(c3ccccc31)c1ccc(O)c(O)c1Oc1c2ccc(O)c1O` is 90.5% (inactive) and 121% (inactive).

Regarding `CC(=O)Nc1cccc2c1CCCC2`, the growth is 98.9% (inactive) and 98.7% (inactive).

In the case of `CN(C)c1ccc2nc3ccc(N)cc3[n+](-c3ccccc3)c2c1`, the growth is 54.7% (inactive) and 72.4% (inactive). Same read-out and setting: as for `CCN(CC)CCOc1ccc(/C=N/Nc2nc3c([nH]2)c(=O)n(C)c(=O)n3C)cc1`, the figure is 102% (inactive) and 101% (inactive).

On to `O=C1CCN(Cc2ccccc2)C(=S)N1`, for which the growth was 110% (inactive) and 105% (inactive). Same read-out and setting: the figure for `CC(C)Cc1ccc(C(C)C(=O)NCc2ccc(Cn3c(=O)sn(CCCI)c3=O)cc2)cc1` (centres undefined) is 83.8% (inactive) and 4.03% (active). For the compound `CCc1c(CC(=O)O)c2cc(C)ccc2n1Cc1ccc(Cl)cc1`, the growth was 94.9% (inactive) and 97.8% (inactive). For `CNC(=O)c1ccc(C)c(-n2c(C)cc(OCc3ccc(F)cc3F)c(Br)c2=O)c1`, the growth is 67.2% (inactive) and 64.6% (inactive).

Consider `O=[N+]([O-])c1ccc(-n2[nH]nnc2=S)cc1`, for which the growth is 107% (inactive).

With `COC(=O)/C=C/c1cc(O)c2c(c1)C(C(=O)OC)C(c1ccc(O)c(O)c1)O2` (centres undefined), the growth is 57.1% (inactive) and 39.7% (inactive). Same read-out and setting: the figure for `COC(=O)c1nc(N)nc(C(=O)OC)c1C(=O)c1ccc(OC)cc1` is 101% (inactive) and 74.8% (inactive). Same read-out and setting: the figure for `COc1cc2c(c(OC)c1OC)-c1ccc(OC)c(=O)cc1[C@@H](NC(C)=O)CC2` is 33.9% (inactive) and 13.1% (inactive) and 31% (inactive); for `CN1CCN(c2ccc3nc(-c4c(N)c5c(F)cccc5[nH]c4=O)[nH]c3c2)CC1` it is 54.8% (inactive) and 71.3% (inactive); for `NC(=S)NN=C1CCC(C2CCCCC2)CC1` (centres undefined) it is 89.1% (inactive) and 73% (inactive). Consider `c1ccc2cc(C[n+]3ccn(Cc4ccc5ccccc5n4)c3)ccc2c1`, for which the growth was 19.6% (inactive) and 46.4% (inactive).

On to `CN(C)CCC(=O)c1ccc(Cl)cc1`, for which the growth is 99.3% (inactive) and 110% (inactive). Same read-out and setting: as for `Fc1ccccc1Nc1n[nH]c(=S)s1`, the figure is 107% (inactive); as for `CCOc1ccc2cc(-c3nn(CC4CCN(C)CC4)c4ncnc(N)c34)ccc2c1`, 83.6% (inactive) and 67.7% (inactive); as for `CC[N+](CC)(CC(=O)Nc1c(C)cccc1C)Cc1ccccc1`, 87% (inactive) and 97.8% (inactive). The same measure, in the same setting: as for `CC1=CCC2CC1C2(C)C` (centres undefined), the figure is 101% (inactive) and 97.7% (inactive); as for `CC1(C)[C@@H](OC(=O)CCC(=O)O)CC[C@]2(C)[C@H]3C(=O)C=C4[C@@H]5C[C@@](C)(C(=O)O)CC[C@]5(C)CC[C@@]4(C)[C@]3(C)CC[C@@H]12`, 104% (inactive) and -75.4% (active); as for `CCC(O)c1ccccc1` (centres undefined), 96.1% (inactive) and 109% (inactive).

Turning to `CN(Cc1ccccc1)Cc1ccccc1`, the growth is 94.1% (inactive). Still for that read-out and setting: as for `COc1ccc(-c2ncnc3c2ncn3C/C=C/CCl)cc1`, the figure is 89.4% (inactive) and 81.5% (inactive).

Turning to `NS(=O)(=O)c1cc2c(cc1Cl)NC(C(Cl)Cl)NS2(=O)=O` (centres undefined), the growth is 108% (inactive) and 99.3% (inactive). Same read-out and setting: as for `O=Nc1ccc(O)cc1`, the figure is 95.5% (inactive) and 109% (inactive). Take `COc1ccc2c(=O)cc(-c3ccccc3)[nH]c2c1`: the growth is 57.3% (inactive) and 23.8% (inactive). The same measure, in the same setting: the figure for `O=CC(O)C(O)C(O)CO` (centres undefined) is 93.9% (inactive) and 101% (inactive); for `CN(C)c1ccc(/C=C(\C#N)c2ccccc2)cc1` it is 92.4% (inactive) and 60.5% (inactive) and 73% (inactive); for `OCCN1CCN(CCO)CC1` it is 107% (inactive) and 97.5% (inactive). Same read-out and setting: as for `CC1=C[C@H]2c3c(c(O)c(O)c4oc5cc(O)cc(O)c5c(=O)c34)[C@H](c3cc(O)c(O)c4oc5cc(O)cc(O)c5c(=O)c34)[C@H]2C(C)(C)C1`, the figure is 2.7% (active) and -31.2% (active); as for `CCOc1ccc2c(S(=O)(=O)O)cccc2c1[N+](=O)[O-]`, 97.1% (inactive) and 94% (inactive); as for `Nc1ccccc1Nc1ccccc1`, 98.8% (inactive) and 86.8% (inactive). As to `Oc1ccccc1C=NCC1CCC(CN=Cc2ccccc2O)CC1` (centres undefined), the growth was 101% (inactive). Same read-out and setting: the figure for `Clc1ccc(NC(Nc2ccc(Cl)cc2)C(Cl)(Cl)Cl)cc1` is 107% (inactive) and 96.8% (inactive).
